# A selection: hits, their analogues and other compounds. The true share with any hit is near 1.7%.
# HUVEC tox TNFa = toxic to HUVEC cells under TNF alpha stimulation; HUVEC TNFalpha-stimulated, Hoechst cell count, imaging; AID 848; cell count reduction, % at 2 µM; 93,000 compounds, 0.17% hits;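 active means cell count reduction exceeding the screen mean by over 5 SD, scaled to untreated wells per plate, cut at about 78% in these data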;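 further: cells counted after 24 h of TNF alpha exposure following the 1 h pretreatment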
# E-sel TNF inh = TNF alpha driven E-selectin expression inhibition; HUVEC TNFa-induced E-selectin immunofluorescence, high content; inhibition, % at 2 µM; 120,000 compounds, 0.71% hits;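 active means inhibition above the batch mean plus 3 SD, and confirmed as a hit on visual image review, cut at about 43% in these data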;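 further: 0% = TNF-stimulated DMSO wells and 100% = unstimulated control wells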
# VCAM1 TNFa inh = reduces TNF alpha induced VCAM1 expression in HUVEC. HUVEC TNFa-induced VCAM-1 immunofluorescence, high-content imaging. inhibition, % at 2 µM. 95,000 compounds, 0.48% hits;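 active means inhibition above the batch mean plus 3 SD, with images confirmed as a hit by eye, cut at about 37% in these data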;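 further: 0% = TNF-stimulated DMSO wells and 100% = unstimulated control wells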
# NFkB transloc pot = enhances IL-1B driven NFkB nuclear translocation. 94,000 compounds, 0.3% hits. activation, % at 2 µM. AID 819. HUVEC IL-1B NFkB p65 nuclear translocation imaging;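 active means activation above 40%, about the mean plus 3 SD, also judged a hit on visual image review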;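 further: percent activation is computed from the nuclear over cytoplasmic p65 intensity ratio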
# HUVEC tox IL1B = toxic to HUVEC cells under IL-1B stimulation; 94,000 compounds, 0.41% hits; HUVEC cell count loss, Hoechst imaging, IL-1B stimulated; cell count reduction, % at 2 µM;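 active means cell count reduction more than 3 SD above the screen-wide mean, cut at about 70% in these data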;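 further: normalized per plate to untreated control cells as the no-loss baseline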
# NFkB transloc inh = blocks IL-1B driven NFkB nuclear translocation in HUVEC cells | HUVEC IL-1B NFkB p65 nuclear translocation imaging | inhibition, % at 2 µM | 94,000 compounds, 0.43% hits | AID 796;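 active means inhibition above about 30% together with a positive call from visual inspection of the well image, limit read from the data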;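 further: nuclear over cytoplasmic p65 intensity ratio measured by imaging; 0% = IL-1B stimulated DMSO wells and 100% = unstimulated DMSO wells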
# The depositor's hits bear a star; · = not tested or not shown.
SMILES,HUVEC tox TNFa,E-sel TNF inh,VCAM1 TNFa inh,NFkB transloc pot,HUVEC tox IL1B,NFkB transloc inh
COc1ccc(Br)cc1CN(C)CC(=O)Nc1c(Cl)cccc1Cl,·,68*,·,·,·,·
Fc1ccc(Nc2nc(N/N=C/c3ccco3)nc(N3CCCCC3)n2)cc1,·,0,·,·,·,·
CSc1ccc(-c2nnn(Cc3ccc(Br)cc3)n2)cc1,-14,-13,12,58*,13,-58
Cc1c(Br)c([N+](=O)[O-])nn1C(C)C(=O)Nc1ccc2c(c1)OCO2 (stereo not drawn),-1,-39,16,7,-20,-7
COc1ccc(N=c2oc3ccc(OC)cc3cc2-c2nc3ccccc3[nH]2)cc1,-1,-4,50*,17,22,-17
CCOC(=O)C1=C(O)/C(=C/c2cn(CC(=O)NCC3CCCO3)c3ccccc23)SC1=Nc1ccc(C)cc1 (stereo not drawn),24,-15,89*,-13,8,13
Cc1cc([N+](=O)[O-])nn1CC(=O)Nc1sc2c(c1C(N)=O)CCCC2,·,80*,·,·,·,·
CCn1c(COc2c(C)cccc2C)nnc1SCC(=O)N1CCN(c2ccccc2)CC1,4,-19,6,-12,-14,12
COc1ccc2nc(NC(=O)C(NS(=O)(=O)c3cccc4nsnc34)C(C)C)sc2c1 (stereo not drawn),86*,1,13,-4,17,4
CC1CC1c1ccc(/C=C(\C#N)C(=O)Nc2ccc(Cl)cc2)o1 (stereo not drawn),·,64*,·,·,·,·
Oc1ccc(-c2csc(-c3ccccc3)n2)cc1O,-3,51*,1,·,·,·
Cc1ccc(N/N=C/c2ccc3c(c2)OCCO3)cc1Cl,·,-7,·,·,·,·
COc1ccccc1C(=O)Nc1ccc2c(c1)nc(CN1CCN(C(C)=O)CC1)n2C,-10,21,90*,8,21,-8
O=C(O)/C=C/c1ccc2ccccc2n1,-6,85*,3,9,19,-9
C=CCNC(=S)NNC(=O)c1cccn(Cc2ccc(Cl)cc2)c1=O,-4,21,12,4,84*,-4
CN(C)C(=O)C1(c2ccccc2)CCN(S(=O)(=O)c2ccccc2)CC1,-13,-29,17,26,90*,-26
O=c1c2c(n3nnnc3n1-c1ccccc1)-c1ccccc1CC21CCCC1,-28,100*,-3,-6,-2,6
CCc1cc(OCCOCCN(C)C)ccc1Cl,·,92*,·,·,·,·
Cc1c(-c2ccccc2)oc2c(C(=O)OCC(=O)Nc3ccc(C(N)=O)cc3)cccc2c1=O,·,-6,·,·,·,·
COC(=O)/C=C1/N/C(=N\c2nc(C)cc(C)n2)N(c2ccc(Cl)cc2)C1=O,·,-38,·,·,·,·
S=C(NCc1ccco1)Nc1cc(Cl)c(Cl)cc1Cl,·,29,·,·,·,·
O=C1CC(C(=O)Nc2ccc(C(=O)N3CCOCC3)cc2)C2(CCCCC2)O1 (stereo not drawn),12,26,14,-1,90*,1
O=C(NCc1ccccn1)C1CCN(Cc2cnn(-c3ccccc3)c2-n2cccc2)CC1,10,-3,15,4,5,-4
CCCn1c(SCC(=O)NCc2ccco2)nc2c1c(=O)n(C)c(=O)n2C,19,-29,-6,-8,81*,8
CCOC(=O)c1ccc(NC(=O)Cn2nnc(-c3ccccc3)n2)cc1,98*,·,88*,4,-8,-4
SMILES,HUVEC tox TNFa,E-sel TNF inh,VCAM1 TNFa inh,NFkB transloc pot,HUVEC tox IL1B,NFkB transloc inh
NC(=O)NOCc1ccccc1,·,68*,·,·,·,·
Cc1ccc(C2SCCN2C(=O)c2ccc([N+](=O)[O-])cc2)cc1 (stereo not drawn),·,-3,·,·,·,·
CCSc1nc2ccccc2n1C(=O)/C=C/c1ccc(OC)c(OC)c1,·,100*,·,·,·,·
NC(=O)CN(c1ccc(Cl)cc1)S(=O)(=O)c1ccccc1,·,-6,·,·,·,·
Cc1ccc(-n2c(SCC3CNC(=O)O3)nnc2-c2ccccc2)cc1C (stereo not drawn),·,-7,·,·,·,·
O=c1c2ccccc2nnn1CSc1ncnc2ccccc12,54,0,46*,17,-18,-17
O=C(/C=C/c1ccc(Cl)cc1)Nc1nccs1,·,2,·,·,·,·
OCCNCC(O)Cn1ccc2ccccc21 (stereo not drawn),·,-20,100*,-5,-3,5
O=C(NCc1ccco1)C1CC(c2cccc([N+](=O)[O-])c2)=NO1 (stereo not drawn),2,100*,-6,-15,-9,15
Cn1nc(-c2ccc(C(=O)O)cc2)c2ccccc2c1=O,-19,0,1,-1,-138,1
Cc1ccc(/C=N/n2c(C3CCCCC3)n[nH]c2=S)s1,·,-10,·,·,·,·
Cc1ccc(CSc2nc3c(c(N(C)C)n2)CCCC3)cc1,-17,-16,3,11,-43,-11
Cc1cccc(NC(=S)Nc2ccc(N3CCOCC3)cc2)c1C,·,-14,·,·,·,·
FC(F)(F)c1nnc2n1N=C(c1cccs1)CS2,·,-13,·,·,·,·
O=C(NCCc1ccncc1)c1ccccc1F,-17,-32,10,10,-24,-10
CC1CCN(S(=O)(=O)c2cc(C(=O)N3CCN(c4ncccn4)CC3)ccc2Br)CC1,·,16,·,·,·,·
COC(=O)C1=C(C)N(c2cccc(C)c2)C(=O)/C1=C\c1cccs1,-14,-52,8,24,9,-24
O=C(CCC1CCCCC1)Nc1ccccc1O,-18,-1,-13,0,-14,0
CC(C)(C)C(=O)Nc1nnc(Cc2ccccc2)s1,-39,7,-9,42*,-26,-42
O=Cc1cc2ccccc2nc1SCc1ccc(Cl)cc1,34,25,66*,5,56,-5
O=S(=O)(Nc1cc(C(F)(F)F)ccc1N1CCOCC1)c1ccc2ccccc2c1,·,-1,·,·,·,·
O=C1c2cccc3c([N+](=O)[O-])ccc(c23)C(=O)N1c1ccc(Cl)cn1,30,37,69*,-30,83*,30*
COC(=O)CCn1nc(-c2ccc(C)cc2)c2ccccc2c1=O,·,-1,·,·,·,·
Cc1cc(C)c(C#N)c(=N)o1,10,62*,-3,-2,4,2
O=C1CNC(=O)/C(=C/c2ccco2)N1,·,33,·,·,·,·
CC(C)CCNC(=O)C(c1cccs1)N(CC1CCCO1)C(=O)Cn1nnc2ccccc21 (stereo not drawn),·,2,·,-99,91*,99*
O=C(CCl)N1N=C(c2ccco2)CC1c1cccs1 (stereo not drawn),·,70*,·,·,·,·
Cc1ccc(CSCC(=O)NN=C2CCN(C)CC2)cc1,·,2,·,·,·,·
CCOC(=O)Cc1csc(NC(=O)c2ccc(Br)s2)n1,-7,-13,-9,9,89*,-9
